Experimental findings from PubChem BioAssay (NCI) are described below.

Experiment in all cases: NCI-60 one-dose screen, 48 h (100 = growth as untreated, 0 = no growth, -100 = all killed)
Common to all, as to conditions: 10 µM unless noted

Assay [1] has as its system SR leukemia.
Assay [2] relates to RPMI-8226 leukemia.
In assay [3] the test system is OVCAR-8 ovarian.
Assay [4] concerns OVCAR-5 ovarian.
Assay [5] relates to OVCAR-4 ovarian.
For assay [6], the system named is SK-OV-3 ovarian.
Assay [7] concerns IGROV1 ovarian.
Assay [8] deals with OVCAR-3 ovarian.
For assay [9], the system named is HS 578T breast.
Assay [10] concerns NCI/ADR-RES ovarian.

About 83,000 compounds went through this panel and 20% of them were active in at least one assay; those are over-represented in the sample as a whole.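 96-well plates, one dose, 48 hours. Percent growth reported; active if below 10.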 A number with no mark means an inactive call. Activity calls are given as the source filed them.

On to `CC(=O)Nc1ccc(-c2ccc3c(c2)NC(=O)/C3=C\c2ccc[nH]2)cc1`, for which the growth is 36.5% in [1]; 94.4% in [2]; 99.8% in [3]; 73% in assay [4]; 102% in [5]; 121% in assay [6]. Moreover, the growth was 96.6% in [7], 104% in assay [8], 110% in assay [9] and 96.7% in assay [10].

As for `c1ccc(-c2c(-c3ccccc3)[n+](Cc3ccc4ccccc4c3)c(-c3cccc4ccccc34)n2Cc2ccc3ccccc3c2)cc1`, the growth was -36.5% (active) in assay [1]; -38.7% (active) in [2]; -44.4% (active) in assay [3]; -47.8% (active) in [4]; -81% (active) in assay [5]; -50.3% (active) in assay [6]. Moreover, the growth in assay [7] was -71.4% (active); in assay [8], -88% (active); in assay [9], -26.9% (active); in [10] it was -18.9% (active).

In the case of `N#Cc1c(NC(=O)NCc2ccccc2)sc2c1CCCCC2`, the growth was 29.5% in assay [1]; 14.8% in assay [2]; 21.8% in assay [3]; 43.5% in assay [4]; 43% in [5]; 25% in [6]. The growth was 27.2% in assay [7], -17.6% (active) in assay [8], 9.89% (active) in assay [9] and 17.2% in assay [10].

As for `CN(C)CC(O)c1ccc(/C=C/c2ccc(Cl)cc2)cc1` (stereo not given), the growth in assay [1] is -38.8% (active); in [2], -8.89% (active); in assay [3], -34.2% (active); in assay [4] it was 2.11% (active); in assay [5], 25.2%; in assay [6] it was 52.8%. The growth in assay [7] was -57.8% (active); in assay [8], -64.8% (active); in [9], -26.3% (active); in [10] it was 5.74% (active).

As to `COc1cc2nc(-c3ccc(C(F)(F)F)cc3)cc(OCCCN3CCCC3)c2cc1OC`, the growth is 19.4% in assay [1]; 21.6% in assay [2]; 48.7% in [3]; 56.9% in assay [4]; 57.1% in assay [5]; 88.6% in assay [6]. The growth in assay [7] was 36.2%; in assay [8], 64.8%; in assay [9] it was 64.4%; in assay [10], 46.4%.

`Cn1c(N2NC(=O)C(N=Nc3ccc(S(N)(=O)=O)cc3)C2=O)nc(-c2ccco2)c(C#N)c1=O` (stereo not given): the growth in assay [1] is 1.63% (active); in [2], 3.99% (active); in [3], 90.2%; in assay [4] it was 115%; in [5] it was 59.2%; in assay [6], 102%. The growth in [7] was 30.7%; in assay [8] it was 72.7%; in assay [9], 104%; in assay [10], 93%.

As for `O=C(/C=C/c1ccc[nH]1)c1ccc(-n2ccc(C(F)(F)F)n2)c(F)c1`, the growth was 80.3% in assay [1]; -6.08% (active) in assay [2]; 95.6% in assay [3]; 90.9% in assay [4]; 99.2% in assay [5]; 121% in [6]. For the same compound, the growth was 93.4% in [7], 99.8% in assay [8], 98% in assay [9] and 93.1% in [10].

Turning to `COc1cc2nc(-c3ccc(C(F)(F)F)cc3)cc(OCCCN3CCOCC3)c2cc1OC`, the growth in [1] is 16.5%; in assay [2] it was 10.8%; in assay [3], 41.6%; in [4], 45.8%; in [5], 52.8%; in assay [6] it was 70.3%. Besides, the growth is 36.4% in assay [7], 61.6% in assay [8], 54.7% in assay [9] and 40.4% in assay [10].

Consider `COc1cc2nc(-c3ccc(Cl)cc3)cc(OCCCN3CCOCC3)c2cc1OC`, for which the growth in assay [1] is 12.9%; in assay [2] it was 20.4%; in assay [3] it was 42.7%; in assay [4] it was 42.8%; in assay [5], 70.4%; in assay [6], 68.4%. Also, the growth in assay [7] was 35.6%; in [8] it was 77.8%; in assay [9], 76.4%; in assay [10] it was 44.6%.

Consider `COc1ccc(CCn2cncc2-c2c[nH]c3ccccc23)cc1`, for which the growth in [1] was 93.3%; in [2] it was 73.4%; in assay [3] it was 93.5%; in [4], 90.2%; in [5], 79.4%; in [6] it was 87.7%. Moreover, the growth in assay [7] was 56.4%; in assay [8] it was 88.4%; in assay [9] it was 78.2%; in [10] it was 87.6%.

Regarding `NNC(=O)c1ccc(-n2nc(-c3ccccc3)c3ccccc32)cc1`, the growth is 83.5% in assay [1]; 86.4% in [2]; 77% in assay [3]; 93.8% in assay [4]; 23.9% in [5]; 98.9% in [6]. For the same compound, the growth in [7] is 73.7%; in assay [8], 8.87% (active); in [9], 73%; in assay [10], 91.5%.

With `C[C@@H](Nc1ncnc2ccc(-c3cnc(N)nc3)cc12)c1ccc(F)cc1`, the growth in assay [1] is 85.3%; in [2], 83.6%; in [3], 78.1%; in assay [4], 44.6%; in assay [5] it was 74.3%; in assay [6], 103%. Moreover, the growth is 28.7% in assay [7], 69.2% in assay [8], 69.2% in assay [9] and 86% in assay [10].

`O=C(O)c1ccc(NCc2cn(-c3ccc(C(F)(F)F)cc3)nc2-c2ccc(C(=O)O)cc2)cc1`: the growth in assay [1] was 97.3%; in [2], 112%; in assay [3] it was 103%; in assay [4], 103%; in assay [5] it was 111%; in assay [6] it was 113%. Moreover, the growth is 106% in assay [7], 115% in assay [8], 107% in assay [9] and 104% in assay [10].

On to `C#CCNC(=O)[C@]1(C)CC[C@]2(C)CC[C@@H]3C(=CC[C@H]4[C@@]3(C)CC[C@H]3C(C)(C)C(=O)CC[C@]43C)[C@@H]2C1`, for which the growth in assay [1] was 55.9%; in assay [2] it was 69.1%; in [3] it was 96.8%; in assay [4], 102%; in assay [5] it was 91.4%; in assay [6], 92.1%. Moreover, the growth in [7] is 60.1%; in assay [8] it was 95.7%; in [9], 126%; in [10], 94.2%.

With `CCc1c2c(nc3ccc(OCc4ccc(B(O)O)cc4)cc13)-c1cc3c(c(=O)n1C2)COC(=O)[C@]3(O)CC`, the growth in assay [1] is -2.77% (active); in assay [2], 6.35% (active); in assay [3] it was 6.94% (active); in assay [4] it was 11.5%; in [5], 24.2%; in assay [6] it was -4.91% (active). In addition, the growth is 17.6% in assay [7], 6.75% (active) in assay [8], 36.7% in assay [9] and -0.104% (active) in assay [10].

Take `N#Cc1c(NC(=O)NCc2ccccc2)sc2c1CCCC2`: the growth was 23.3% in [1]; 17.7% in [2]; 26.8% in [3]; 46% in assay [4]; 48.4% in [5]; 35.1% in assay [6]. In addition, the growth in assay [7] is 28.8%; in assay [8] it was -15.7% (active); in assay [9], 9.64% (active); in assay [10], 11.1%.

In the case of `O=C(CCN1CCCC1)c1ccc([N+](=O)[O-])cc1`, the growth was 98% in [1]; 92.7% in [2]; 101% in assay [3]; 102% in assay [4]; 102% in assay [5]; 101% in [6]. The growth was 105% in assay [7], 104% in [8], 112% in [9] and 100% in [10].

`Cn1ccnc1C(=O)/C=C/c1ccc(CC(=O)Nc2ccc(F)cc2)cc1`: the growth in assay [1] is 14.4%; in assay [2], 1.1% (active); in assay [3], 12.7%; in assay [4] it was 65.5%; in assay [5], 30.3%; in assay [6], 85.4%. Further, the growth is 39.3% in assay [7], 6.19% (active) in assay [8], 57.7% in assay [9] and 21.7% in assay [10].

For `c1ccc(-c2cn3c(ccc4ccccc43)n2)cc1`, the growth is 20.9% in assay [1]; 62.5% in [2]; 71.4% in assay [3]; 77.2% in assay [4]; 91.5% in [5]; 77.1% in [6]. The growth is 49.3% in assay [7], 56.3% in assay [8], 67.8% in assay [9] and 35.7% in [10].

In the case of `COc1cc(/C=C/c2cc(O)c(C(C)=O)c(O)c2)cc2c1O[C@]1(C)CC[C@@H](O)C(C)(C)[C@H]1C2`, the growth in [1] is 29.9%; in assay [2] it was -7.38% (active); in assay [3] it was 67.7%; in assay [4], 89.8%; in [5], 90.8%; in assay [6] it was 66.1%. Besides, the growth in [7] is 60.3%; in assay [8], 61.4%; in [9], 25.4%; in assay [10] it was 74.2%.

For `COC(=O)C(OC(C)=O)C(OC(C)=O)c1ccc(OC)c(OC)c1` (stereo not given), the growth is 90.9% in assay [1]; 103% in assay [2]; 103% in assay [3]; 108% in assay [4]; 94.2% in assay [5]; 110% in [6]. The growth in assay [7] was 114%; in [8], 104%; in assay [9], 110%; in assay [10], 94.1%.
